Bioassay records from PubChem BioAssay.
Only some compounds are listed: those with a hit (about 5.6% of all), similar ones and a draw of the others.
Gal4-VP16 FLuc – VP16 counterscreen qHTS for inhibitors of ROR gamma transcriptional activity; Drosophila S2 Gal4-VP16 UAS-luciferase, luminescence, 20 h; 310,000 compounds, 3.5% hits; Potency, µM (highest dose often 53.6 µM), inactives show at the highest dose activity, negative = inhibition, most hits filed as inhibitors;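 note: Gal4-VP16 expression switched on by copper sulfate through the metallothionein promoter; potency is the fitted concentration of half-maximal effect; nearly all actives have a fitted effect of over 50% in size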
PKM2 act – qHTS Assay for Activators of Human Muscle isoform 2 Pyruvate Kinase; Pyruvate kinase PKM (Homo sapiens), P14618; purified PKM2, Kinase-Glo ATP luminescence, activation; response scale: 0% is enzyme alone, no compound; Potency, µM (doses to about 57.5 µM), without a hit: at the highest dose activation, usual class: activators; 260,000 compounds, 0.34% hits; AID 1631, 2009; note: potency is the fitted concentration of half-maximal effect; nearly all actives have a fitted effect of over 55% in size
Target sequence (P14618 whole entry, looked up, canonical isoform): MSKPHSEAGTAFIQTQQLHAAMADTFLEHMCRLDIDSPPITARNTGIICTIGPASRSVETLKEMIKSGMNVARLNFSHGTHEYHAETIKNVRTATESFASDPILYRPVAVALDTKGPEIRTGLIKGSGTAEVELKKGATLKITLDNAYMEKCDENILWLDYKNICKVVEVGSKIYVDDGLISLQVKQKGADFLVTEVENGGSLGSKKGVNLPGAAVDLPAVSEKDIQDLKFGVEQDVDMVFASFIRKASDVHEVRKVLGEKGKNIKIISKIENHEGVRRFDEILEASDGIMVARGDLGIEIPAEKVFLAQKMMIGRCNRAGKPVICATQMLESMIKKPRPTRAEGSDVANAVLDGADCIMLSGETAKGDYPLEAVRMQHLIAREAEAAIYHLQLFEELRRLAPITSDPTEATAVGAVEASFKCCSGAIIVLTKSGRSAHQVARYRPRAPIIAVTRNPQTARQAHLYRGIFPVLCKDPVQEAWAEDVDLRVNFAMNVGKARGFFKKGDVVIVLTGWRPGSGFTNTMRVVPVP
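Kinase-Glo luminescence reports ATP generated from ADP (0.1 mM) and PEP (0.5 mM) by purified hPK-M2 after 1 h at room temperature, pH 7.2 imidazole buffer; intermediate enzyme activity allows detecting inhibitors and activators.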
CtBP-E1A blk – qHTS Assay for Inhibitors of the CtBP/E1A Interaction; CtBP / adenovirus E1A interaction (AlphaScreen); AlphaScreen GST-E1A/His-CtBP binding, 1536-well; active compounds read low; activity change, % (no concentration beside the values); 340,000 compounds, 0.49% hits; AID 651724, 2012; in the data active = activity change below about -65%; inconclusive = mostly about -30% to -63%
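Protein mix (5X: 125 nM each GST-E1A, His-CtBP) was incubated with pinned compound 2 h at 37 deg C in dark, in 50 mM Tris pH 8.0 buffer with 300 mM NaCl. Glutathione donor and nickel acceptor beads followed; AlphaScreen signal read after 1 h.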
Six1-Eya2 inh – qHTS Assay for Inhibitors of the Six1/Eya2 Interaction; AlphaScreen GST-Six1/His-Eya2 binding, biochemical; active compounds read low; AID 651725, 2012; activity change, % (test concentration not listed); 360,000 compounds, 0.56% hits; Homeobox protein SIX1 (Homo sapiens) + Protein phosphatase EYA2 (Homo sapiens), …; in the data active = activity change below about -65%; inconclusive = mostly about -30% to -63%
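GST-Six1 + His-Eya2 (5X stock: 250/500 nM); Tris pH 8.0, 300 mM NaCl, 0.05% BSA, 0.02% Tween 20; GSH donor/Ni acceptor beads; 1 h 37 °C dark; AlphaScreen readout.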
RORgamma inh – qHTS for inhibitors of ROR gamma transcriptional activity | Drosophila S2 Gal4-RORgamma UAS-luciferase reporter, 20 h | Nuclear receptor ROR-gamma (Mus musculus), P51450 | Potency, µM (doses to about 53.6 µM), inactives show at the top dose activity change, negative = inhibition, most hits filed as inhibitors | 310,000 compounds, 5.4% hits; note: potency is the fitted concentration of half-maximal effect; nearly all actives have a fitted effect of over 60% in size
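Using a luciferase readout, inhibitors were identified by reduced reporter activity in Drosophila cells coexpressing a copper-inducible Gal4–ROR gamma fusion and UAS-driven Photinus luciferase, incubated 20 hr after 700 uM copper sulfate.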
An asterisk follows results filed as active; ? = inconclusive; . = not tested or not shown; [ ] = dose if it differs, or a comment. Unless noted, calls come from the whole dose curve; as a rule, active = well fitted curve in the direction sought with a large enough effect; inconclusive = small, poorly fitted or top-dose-only effect, or another doubt; inactive = no such curve, though single readings can be large; an effect the other way counts as inactive or inconclusive. % is set by controls: 0 for no effect and ±100 for the full control effect.

SMILES	Gal4-VP16 FLuc	PKM2 act	CtBP-E1A blk	Six1-Eya2 inh	RORgamma inh
Cc1cccc(N2CCN(C(=O)CSCc3c(C)noc3C)CC2)c1C	10µM*	0%	5	4	?
CC(C)(C)NC(=O)CN(Cc1ccc(F)cc1)C(=O)Cn1nnc(-c2ccc(F)cc2)n1	-6%	1%	.	4	22%
Cc1ccc(Nc2c([N+](=O)[O-])ccc3nonc23)cc1C	18%	.	-27	?	15%
Cn1c2ccccc2c2nnc(SCC(=O)NC3CCCC3)nc21	16%	.	-1	-14	-10%
CCN(CC)c1ccc(/C=N/NC(=O)CCC(=O)NCc2ccccc2)c(O)c1	?	5%	?	-27	3.2µM*
O=C(NCc1cccnc1)NC(=O)c1ccc(Cl)cc1	3%	6%	6	9	27%
CC(C)(C)S(=O)N1Cc2cn(Cc3ccccc3)c(=O)cc2[C@H]1CCO (stereo partly drawn)	.	.	-5	5	.
CCOC(=O)C1=C(NC(=S)NC(=O)c2ccccc2)c2ccccc2CC1C(C)C (stereo not drawn)	3%[0.365 µM]	4%	-10	-18	4µM*
CCn1cc(C(=O)O)c(=O)c2cc(F)c(N3CCN(C(=S)NC(=O)c4ccc(F)c(F)c4)CC3)cc21	?	-1%	.	3	?
O=C(Cn1nc2ccccc2n1)N/N=C/c1cc(Cl)cc([N+](=O)[O-])c1O	14µM*	-5%	?	?	1.8µM*
CCOc1ccc(N(CC(=O)N2CCN(c3ccc(F)cc3)CC2)S(=O)(=O)c2c(C)noc2C)cc1	-11%	.	2	-12	1%
CCCCc1ccc(/C=C2\C(=O)c3ccccc3C(O)=C2C(=O)OCC)cc1	7%[0.365 µM]	?	.	.	10µM*
c1ccc(COc2ncnc3c2ncn3CCCNCc2ccc3c(c2)OCO3)cc1	.	.	-4	-1	.
COc1ccc(NC(=O)NCc2ccccn2)c(OC)c1	0%	-4%	1	-1	-11%
O=C(Nc1ccc(C(=O)Nc2ccccc2Cl)cc1)c1cccnc1	22%	.	-2	0	19%
NCCC[C@@H](CC(=O)N[C@@H]1CCCC[C@H]1C(=O)N[C@H](CC(=O)N[C@@H](CCC(=O)O)CC(=O)O)Cc1c[nH]c2ccccc12)NC(=O)C[C@H](Cc1c[nH]c2ccccc12)NC(=O)[C@@H]1CNCC[C@H]1N	3%	.	.	.	17%
Cn1cc(CNCc2ccc(OC(F)(F)F)cc2)c(-c2ccc3c(c2)OCCO3)n1	3.5µM*	1%	-1	-3	10µM*
O=C(N/C(=C\c1cccnc1)C(=O)N1CCC(O)CC1)c1ccccc1	5%	-7%	17	11	-16%
C/C(=N\O)c1ccc(Cl)c(Cl)c1	-13%	0%	18	2	1%
COc1ccc(OC)c(NC(=S)Nc2ccccc2)c1	20µM*	1%	-2	-18	?
CCc1ccc(/C=N/n2c(C3CCCCC3)n[nH]c2=S)cc1	8.9µM*	.	.	-22	3.5µM*
O=C(CSCc1ccc(Cl)cc1)Nc1nccs1	0%	-14%	6	1	14µM*
Cc1cccc(NC(=O)/C=C/c2ccc(Cl)cc2)n1	7.1µM*	-20%	0	12	1.6µM*
S=c1sscc1-c1ccccc1	.	.	-81*	-70*	.
CCCN1CCN(CCCNC(=O)C(CC)n2nc(C)n3c(cc4occc43)c2=O)CC1 (stereo not drawn)	5%	.	4	1	-12%
SMILES	Gal4-VP16 FLuc	PKM2 act	CtBP-E1A blk	Six1-Eya2 inh	RORgamma inh
CN(C)S(=O)(=O)c1ccc(Cl)c(C(=O)OCC(=O)c2ccco2)c1	.	.	10	5	.
COc1ccc(C(=O)OC/C(O)=C(\C#N)c2nc3ccccc3[nH]2)cc1S(=O)(=O)N1CCOCC1	-10%	-4%	?	?	13µM*
Oc1ccc(Cl)cc1-c1cc(-c2ccco2)[nH]n1	13µM*	-1%	9	0	3.5µM*
CC(C)(C)c1ccc2c(c1)OC(C(=O)N/N=C\c1ccc[nH]1)CO2 (stereo not drawn)	5µM*	.	-28	-26	7.9µM*
COc1ccccc1CNS(=O)(=O)c1ccc(Cl)s1	-15%	.	24	16	8%
Cc1c(CCC(=O)NCCCCCC(=O)O)c(=O)oc2cc3occ(-c4ccccc4)c3cc12	?	.	.	-68*	-9%
CC(=O)N/N=C/c1cc(C(C)C)cc(/C=N/NC(C)=O)c1O	-6%	9%	-84*	-74*	-1%
O=C1/C(=C/c2ccco2)SC(=S)N1CCC(=O)N1CCCCC1CCO (stereo not drawn)	-18%	.	.	?	-34%
O=C(Nc1ccc(F)cc1)Nc1nnc(-c2ccco2)s1	?	-5%	10	-4	?
COC(=O)/C=C/C(=O)Nc1cccnc1	14%	1%	2	-4	11µM*
COc1cccc(=O)c2c(C)n(-c3cc(C)cc(C)c3)c(C)c12	-5%	3%	-2	-5	-20%
CCn1c(/C(C#N)=N/O)nc2ccccc21	?	-14%	0	-7	8.9µM*
CC(=O)c1ccc(NC(=S)NC(=O)/C=C/c2ccco2)cc1	?	1%	.	13	10%[1.91 µM]
O=C(NC1CCCCCC1)C(=S)NCCc1ccccc1	4%	-11%	8	7	41%
COc1cc(/C=N/n2c(-c3ccccc3)n[nH]c2=S)ccc1O	1%	-2%	6	0	2%
C/C(=N\NC(=S)NCc1ccccc1)c1ccc(Cl)s1	8.9µM*	4%	0	-8	1.4µM*
C=CCNc1nc(-c2ccc(OC)cc2OC)cs1	18µM*	3%	-30	-22	9%
N#C/C(=C1\C(=O)Nc2c(Cl)cc(Cl)cc21)c1nnc2n1CCCCC2	?	-16%	-1	1	16µM*
CCc1cc(=O)oc2cc3occ(-c4ccc(OC)c(F)c4)c3cc12	13µM*	7%	7	-1	?
O=C1C(=Cc2ccccn2)CCc2ccccc21	.	.	-7	-15	.
O=C(Nc1nnc(-c2cccs2)o1)c1ccco1	6.3µM*	0%	-9	-19	2.5µM*
O=C(C1CCN(c2ncnc3c2sc2cccc(F)c23)CC1)N1CCOCC1	-27%	1%	-2	-7	-6%
O=S(=O)(c1ccc(OCC(O)CNCc2ccco2)c(Cl)c1)N1CCOCC1 (stereo not drawn)	-21%	4µM*	1	-3	-12%
COc1ccc(N/N=C/c2c(C(=O)O)ccc3ccccc23)cc1	4.5µM*	2%	-15	?	1.4µM*
C/C(=N/NC(N)=S)c1ccccc1[N+](=O)[O-]	?	-1%	2	3	7.1µM*
CCOC(=O)C(CC(=O)Nc1nc(C(C)=O)c(C)s1)C(C)c1ccccc1 (stereo not drawn)	-8%	.	-1	8	-6%
Cc1cc(/C=C/c2ccc3cc(N(C)C)ccc3[n+]2C)c(C)n1-c1ccccc1	-79%	.	.	.	4.5µM*
